Source: PubChem BioAssay
A selection: hits, their analogues and other compounds. The true share with any hit is near 4.2%.
PfHsp90 yeast 2 = growth inhibition of yeast expressing Plasmodium Hsp90; AID 504621; inhibition, % at 9.4 µM; 310,000 compounds, 0.32% hits; S. cerevisiae expressing PfHsp90, BacTiter-Glo ATP, 48 h; yeast lacking PDR1 and PDR3 efflux regulators;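 active means every replicate shows inhibition above about 80%, whatever the replicate mean, limit read from the data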
tim10-1 inh = inhibits growth of tim10-1 mutant yeast; S. cerevisiae tim10-1 ts strain growth, BacTiter-Glo, 24 h; inhibition, % at 20 µM; 330,000 compounds, 2.2% hits; AID 463190;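 active means inhibition of at least 40%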;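 further: mutant grown at 25 °C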
TIM10 inh = growth inhibitors of TIM10 yeast strain; S. cerevisiae TIM10 strain growth, BacTiter-Glo luminescence, 24 h; inhibition, % at 10 µM; 330,000 compounds, 1.4% hits;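 active means inhibition of 40% or more at the single tested concentration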;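 further: wild-type TIM10 isogenic control strain grown at permissive 25 °C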
NLRP3 yeast inh = inhibitors of NALP3 inflammasome in yeast | Yeast reconstituted NLRP3/ASC/caspase-1, beta-gal luminescence, 24 h | inhibition, % at 10 µM | 330,000 compounds, 0.39% hits;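 active means inhibition of 50% or more; inactive means inhibition below 50%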
tim23-1 inh = tim23-1 yeast growth inhibition | 330,000 compounds, 1.3% hits | inhibition, % at 20 µM | S. cerevisiae tim23-1 growth, BacTiter-Glo luminescence, 24 h;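 active means growth inhibition of the mutant yeast at or above 50%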;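 further: temperature-sensitive mutant grown at 25 °C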
NALP1 yeast inh = blocks the NALP1 inflammasome reconstituted in yeast; S. cerevisiae NALP1/ASC/caspase-1 growth, X-gal OD620, 72 h; 280,000 compounds, 0.61% hits; inhibition, % at 10 µM; in the data active means inhibition mostly above about 24%, no sharp cut-off; inactive means mostly below about 32%
tim10-1 confirm = tim10-1 yeast growth inhibition, confirmed; inhibition, % at 20 µM; S. cerevisiae tim10-1 ts strain growth, BacTiter-Glo, 24 h; 7,400 compounds, 56% hits; shares compounds with tim10-1 inh;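 active means inhibition of yeast growth at or above a set limit in either of two repeat tests at 20 µM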;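 further: tim10-1 mutant grown at permissive 25 °C to find synthetic lethal compounds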
Large screens that a line does not name were inactive (follow-up assays come after a bar, where shown).

COc1ccc2[nH]c3c(N4CCC(O)(c5cccc(C(F)(F)F)c5)CC4)ncnc3c2c1	tim10-1 inh 42 | tim10-1 confirm inactive
COc1cccc(CNS(=O)(=O)c2c(C(=O)N3CCCCCC3)c(C)n(C)c2C)c1	none
Cc1ccccc1NC(=O)NNC(=O)CCc1ccccc1	none
CCOc1ccc(S(=O)(=O)Nc2ccn(C)n2)cc1	none (no result: NALP1 yeast inh)
CCOc1ccccc1N1CCN(C(=O)Nc2ccc(F)c(Cl)c2)CC1	tim10-1 inh 48 | tim10-1 confirm 40
FC(F)(F)c1ccc(Nc2nnnc3ccccc23)cc1	none
CCOC(=O)C1=C(CC)Nc2ccccc2N=C1NC(=O)c1oc2ccccc2c1C	tim10-1 inh 43 | tim10-1 confirm inactive
Cc1ccc(SCCN2CCC(C(C)(C)C)CCC2=O)cc1 (centres undefined)	tim10-1 inh 45 | tim10-1 confirm inactive
O=C(NCc1cccs1)c1cc(S(=O)(=O)N2CCOCC2)c(Cl)cc1Cl	none
COc1ccc(N2N=NN(C(C)C)C2=C(Cl)c2nnnn2-c2ccc(OC)cc2)cc1	none (no result: tim10-1 inh, TIM10 inh, NLRP3 yeast inh, tim23-1 inh, NALP1 yeast inh)
COc1ccc(-c2cc(C(F)(F)F)nc(S(=O)(=O)CCC(=O)N3CCOCC3)n2)cc1	tim10-1 inh 48 | tim10-1 confirm inactive
Cc1sc2nc(-c3ccco3)oc(=O)c2c1C	tim10-1 inh 42 | tim10-1 confirm inactive
C/C(=N\O)c1c(C)c2ccccc2n1C	none
N#CC1=C(SCC(=O)c2ccc(Cl)cc2)NC2=C(C(=O)CCC2)C1c1ccco1 (centres undefined)	tim10-1 inh 46.0 | tim10-1 confirm inactive
O=C(OCC(=O)N1CCCc2ccccc21)c1ccc(Br)o1	none
N=C1C(c2nc3ccccc3c(=O)[nH]2)=C(O)CN1CCc1ccccc1	tim10-1 inh 41 | tim10-1 confirm inactive
CN(Cc1ccccc1)C(=O)[C@@H]1CCCN1S(=O)(=O)c1ccc(Cl)cc1	none
CC(C)CCn1cnc2c(oc3nc4c(cc32)CCCC4)c1=O	none
O=C(Nc1ncccn1)c1ccc(C(F)(F)F)cc1	none
CCn1c(=O)n(CC)c2cc(N3CCCC3)c(NC(=O)c3ccc(C)cc3)cc21	tim10-1 inh 42 | tim10-1 confirm inactive
Cc1ccc(/C(N)=N/OC(=O)N2CCOCC2)cc1	tim10-1 inh 58 | tim10-1 confirm 46
Cc1ccc(C(=O)N2CCN(c3ccc(C(F)(F)F)cn3)CC2)c(C)c1	tim10-1 inh 44 | tim10-1 confirm inactive
CN(CCc1ccccn1)C1CC(=O)N(c2ccc(Cl)cc2)C1=O (centres undefined)	tim10-1 inh 41 | tim10-1 confirm 34
COc1ccc(NS(=O)(=O)c2ccc(N3C(=O)CCC3=O)cc2)cc1	none
Cn1c(=O)c2c(nc(CN3CCN(c4ccccc4)CC3)n2CCCc2ccccc2)n(C)c1=O	tim10-1 inh 43 (no result: PfHsp90 yeast 2, NALP1 yeast inh) | tim10-1 confirm inactive
CCS(=O)(=O)c1ncc(Cl)c(C(=O)Nc2ccc(S(=O)(=O)N3CCCC(C)C3)cc2)n1 (centres undefined)	tim10-1 inh 43 | tim10-1 confirm inactive
CCc1ccc(NC(=O)NCc2cccnc2)cc1	none
CN(C)/C=C/C(=O)c1ccc2noc(-c3ccc(F)cc3)c2c1	tim10-1 inh 42 | tim10-1 confirm inactive
CO/N=C/c1ccc(Oc2ccc([N+](=O)[O-])cc2[N+](=O)[O-])c(OC)c1	tim10-1 inh 44 | tim10-1 confirm 34
O=C(CCCN=C1NS(=O)(=O)c2ccccc21)OCC(=O)c1ccc(F)cc1	none (no result: NALP1 yeast inh)
Cc1ccc(SCC(=O)OCC(=O)NC(C)c2ccc(F)cc2)cc1 (centres undefined)	none (no result: NALP1 yeast inh)
Cc1ccc(Cl)cc1NC(=O)c1ccccc1OCC(=O)Nc1ccc(Cl)cc1	tim10-1 inh 48 (no result: PfHsp90 yeast 2) | tim10-1 confirm inactive
CCOC(=O)N1CCC(NC(=O)c2ccc3c(Cl)c4c(nc3c2)CCCC4)CC1	tim10-1 inh 41 | tim10-1 confirm inactive
O=C(CCl)N1CCN(S(=O)(=O)Cc2ccccc2)CC1	tim10-1 inh 43 (no result: NALP1 yeast inh) | tim10-1 confirm inactive
O=C(Nc1nc2ccccc2[nH]1)c1ccccc1F	tim10-1 inh 46 | tim10-1 confirm inactive
CC1CCN(C(=O)c2ccc3c(Cl)c4c(nc3c2)CCCC4)CC1	tim10-1 inh 47 | tim10-1 confirm 40
CCS(=O)(=O)c1ccc(OC)c(N=Nc2ccc(O)c3ncccc23)c1	tim10-1 inh 41 | tim10-1 confirm 38
CCN(CC)S(=O)(=O)c1cc(OC)ccc1N=Nc1ccc(O)c2ncccc12	PfHsp90 yeast 2 inconclusive, tim10-1 inh 44 | tim10-1 confirm 42
O=C/C=C/c1coc2ccc3ccccc3c2c1=O	none (no result: PfHsp90 yeast 2)
Cc1ccc(C#N)c(SCC(=O)Nc2nccs2)n1	none
NNC(=O)c1[nH]c2ccccc2c1-c1ccccc1	tim10-1 inh 42.0 | tim10-1 confirm 34.9
COCCC(=O)N1CCC(Oc2ccc(C(=O)N3CCCC(CCCO)C3)cc2)CC1 (centres undefined)	none
CCOc1cc(C(=O)NC(=S)Nc2cccnc2)cc(OCC)c1OCC	tim10-1 inh 43 | tim10-1 confirm inactive
CCOC(=O)c1ccc(NS(=O)(=O)c2ccc(Cl)nc2)cc1	none (no result: PfHsp90 yeast 2)
CCC(C)[C@H]1CN=C(N)N1CCc1cccc(F)c1 (some centres undefined)	none (no result: NALP1 yeast inh)
C[C@@H]1CN([C@@H](C)CO)C(=O)Cc2cc(NS(=O)(=O)c3cn(C)cn3)ccc2O[C@@H]1CN(C)C(=O)Nc1ccccc1	none (no result: NALP1 yeast inh)
CCOC(=O)C1=C(COC(=O)C(CC)c2ccccc2)NC(=O)NC1C (centres undefined)	none (no result: NALP1 yeast inh)
CCOC(=O)/C=C/C(=O)OCC(=O)Nc1ccc([N+](=O)[O-])cc1	tim10-1 inh 43 (no result: NALP1 yeast inh) | tim10-1 confirm 59
CC(=O)Oc1ccc(OC(C)=O)c2c1CC(C)=C(C)C2	none
O=C1CC(Sc2nnnn2-c2ccccc2)C(=O)N1c1cccc(Cl)c1 (centres undefined)	tim10-1 inh 49 | tim10-1 confirm 47
COc1ccc(CCNC(=O)c2ccc3c(c2)OCCO3)cc1	none
Clc1ccccc1/C=C/c1ccnc2ccccc12	tim10-1 inh 44 | tim10-1 confirm inactive
C/C(CC(=O)Nc1ccc(N(C)C)cc1)=N\NC(=O)c1ccc(C(C)(C)C)cc1	tim10-1 inh 53 | tim10-1 confirm 33
COc1ccc(/C=C2/N=C(c3cccs3)OC2=O)cc1OC(C)C	tim10-1 inh 42 | tim10-1 confirm 30
CCCn1c(=O)c(Br)cn(-c2ccccc2C)c1=O	none (no result: NALP1 yeast inh)
Cc1cc(NC(=O)COC(=O)c2ccc([N+](=O)[O-])cc2Cl)no1	none (no result: NALP1 yeast inh)
O=C(CCNC(=O)c1ccccc1Cl)Nc1nc(-c2ccccc2Cl)cs1	tim10-1 inh 40 | tim10-1 confirm inactive
C=C1C(=O)O[C@H]2C[C@H]1[C@@H](OC(C)=O)C/C(C)=C/CC/C(C)=C\CC[C@]2(C)O	none (no result: tim10-1 inh, TIM10 inh, NLRP3 yeast inh, tim23-1 inh, NALP1 yeast inh)
